Tgondii IFNg: inhibitors of Toxoplasma gondii growth with IFN-gamma | Toxoplasma gondii growth in IFN-gamma-treated host cells; hits give low values | activity change, negative = inhibition, % (concentration not given with the values) | actives 3.8% (n = 69,000); in the data active = activity change below about -70%, passing the limit was not always enough;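 also: host cells are HeLa cells infected with Toxoplasma gondii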
* hit, by the source's call; i = inactive; ! = not confirmed by another sample. Shown is part of a subset that was picked to be rich in hits.

SMILES	Tgondii IFNg
Cc1nc(CN2CCC3(C2)CN(CC(=O)O)C3)cs1	-17
CC(C)Oc1ccc(-c2cnc3c(-c4ccnc5ccccc45)cnn3c2)cc1	-76*
Cc1cc(-c2csc(NC(=O)CCN3C(=O)NC4(CCCC4)C3=O)n2)ccc1F	131
CC(C)N(Cc1cnn(C)c1)C(=O)c1ccc(-n2cccc2)cc1	9
COc1ccc(-c2cc(=S)sc(N)c2C#N)cc1OC	65
N#Cc1c(N2C(=O)C3C4c5ccccc5C(c5ccccc54)C3C2=O)sc2c1CCC2 (stereo unspecified)	-79*
COCCN(C(=O)c1ccc(C)c(NC(=O)C2CC2)c1)C(C)C	-12
Cc1cccc(N2C(=O)CC(Sc3nnc(C)s3)C2=O)c1 (stereo unspecified)	-5
CCc1ccc(S(=O)(=O)N2CCc3nc(-c4cccc(OC)c4)sc3C2)cc1	-46
CC1CCN(S(=O)(=O)c2ccc3c(c2)CCC(=O)N3CC(=O)NC(C)C)CC1	33
COCCN1CCC2(CCN2Cc2csc(C)n2)C1 (stereo unspecified)	11
CCOCC12CCCOC1CCN(Cc1cccs1)C2 (stereo unspecified)	-32
Cc1ccc(C(=O)Nc2nnc(Cc3ccc(Cl)cc3)s2)cc1-n1nnnc1C	-7
OC1(C(F)(F)F)CC(c2nccs2)=NN1 (stereo unspecified)	-13
COCC(=O)N1CCC2(CCN2Cc2csc(C)n2)C1 (stereo unspecified)	-34
COc1cccc(S(=O)(=O)N2CCC(c3nc(C(=O)N(C)C)c(C)o3)CC2)c1	9
COc1ccc2[nH]cc(CCNc3ccc(S(=O)(=O)C(C)C)nn3)c2c1	-113*
COc1cccc2c(=O)c(C/C=C(/C)Cl)c(C)[nH]c12	-81*
CC(C)CN1C(=O)CCc2cc(NS(=O)(=O)c3ccccc3)ccc21	-50
CCOc1ccc2[nH]c(=O)c(CN(C)Cc3cc(C)on3)cc2c1	-18
Cc1cc(-n2cnc3c(C)ncnc32)ccc1NC(=O)c1cccnc1	-14
CN(C)c1cc(OC2CCN(C(=O)c3c[nH]c4ccccc34)C2)ncn1 (stereo unspecified)	-84*
Cc1cccn2cc(CNC(=O)c3cn(CC4CCCNC4)nn3)nc12 (stereo unspecified)	-8
CC(=O)c1cccc(NC(=O)Nc2nc(SCc3ccc(F)cc3)ns2)c1	-107*
CCc1cc(C(C)Nc2nc(-c3cccnc3)nc3c2CNC3)on1 (stereo unspecified)	-88*
SMILES	Tgondii IFNg
CS(=O)(=O)c1cn[nH]c1C1CCCNC1 (stereo unspecified)	20
CNC(=O)[C@]12CCO[C@H]1CCN(CCOc1ccc(Cl)cc1)C2	-1
CC(C)OCC(=O)N1CCCC(C(=O)c2ccc(C(F)(F)F)cc2)C1 (stereo unspecified)	-6
Cc1ccc(CNC(=O)Cn2ncc3c(N4CCCC4)ncnc32)cc1	44
CC(=O)Oc1cccc(C(=O)O)c1OC(C)=O	17
Cc1ccc(-c2cc(C(=O)Nc3ccc(N4CCCS4(=O)=O)cc3)no2)cc1	10
CC1CCN(c2ncnc3c2cnn3CC(=O)Nc2ccc(F)c(Cl)c2)CC1	-86*
CC(=O)N1CCO[C@H]2CN(S(=O)(=O)Cc3ccccc3)CC[C@@H]2C1	-2
COCC1=NC2(CCN(C(=O)NCCc3ccccc3F)CC2)C(=O)N1	-16
Cc1cc(CN(C)C(=O)c2cccc(NCc3ccc(C)s3)c2)on1	-25
O=C(NCC1CCCO1)c1csc(-c2ccc(N3CCCC3)nc2)n1 (stereo unspecified)	-113*
COC[C@@H]1CC[C@@H]2[C@@H](CCN2C(=O)NCc2cccc(F)c2)O1	228
COc1cc2c(cc1OC(C)C)[C@H](c1ccc(Cl)cc1)N(c1ccc(N(C)CC3CCC(N4CCN(C)C(=O)C4)CC3)cc1)C(=O)C2 (stereo partly specified)	-79*
COc1ccc(-c2cc(-c3ccc(OC)cc3)nc(-c3ccc(C)o3)c2)cc1	37
C[C@@H]1CN([C@H](C)CO)S(=O)(=O)c2ccc(C#Cc3cccc(F)c3)cc2O[C@H]1CN(C)S(=O)(=O)c1cn(C)cn1	-68
Cc1c(C(=O)NC(c2ccc3c(c2)OCCCO3)C(C)C)n[nH]c1-c1cccs1 (stereo unspecified)	59
Cn1cc(C(CNC(=O)Nc2ccc3c(c2)OCO3)c2cccnc2)c2ccccc21 (stereo unspecified)	i
COc1ccc(OC)c(-c2cc(C(=O)NC(C)c3ccc4c(c3)CCC4)[nH]n2)c1 (stereo unspecified)	75
CC1CCN(S(=O)(=O)c2ccc3c(c2)CCC(=O)N3CC(=O)Nc2ccccc2)CC1	-2
O=C1C[C@@H](c2ccccc2)Oc2cc(O)cc(O)c21	1
CC1(CCc2c[nH]c3ccccc23)NCCc2[nH]cnc21 (stereo unspecified)	1
Cc1ccc(-c2cc(NC3CCCC3)nc3[nH]ccc23)c(N)n1	-3
CCC(=O)Nc1cccc(-c2cn3ccc(C)cc3n2)c1	-12
Cc1oc(-c2ccc(NC(=O)c3ccc(Br)o3)cc2)nc1Cn1cccn1	69
Cc1noc(C)c1NC(=O)Nc1ccc2c(c1)C(=O)N([C@H](C)CO)C[C@H](C)[C@@H](CN(C)S(=O)(=O)c1cccs1)OCCCC[C@H](C)O2	185
SMILES	Tgondii IFNg
C[C@H](CO)N1C[C@H](C)[C@@H](CN(C)S(=O)(=O)c2ccccc2F)Oc2ncc(/C=C/c3ccccc3)cc2C1=O	-14
Cc1cccc(C(=O)N2CCc3c([nH]c4ccccc34)C2c2ccc(Cl)cc2)c1 (stereo unspecified)	-104*
Cc1cc(N2CCCC2)n2nc(CN3CCC(N4CCCCC4)CC3)nc2n1	-16
CC1CCC2(CCN(C(=O)c3cnccn3)CC2)c2ccccc21 (stereo unspecified)	-16
CN(Cc1ccccc1)C(=O)c1nc(Nc2ccc(F)cc2)c2ccccc2n1	25
CCCCCNC(=O)CCC1Nc2c3ccccc3nc(=S)n2C1=O (stereo unspecified)	11
Cn1nc(CNc2ncccn2)c2c1CNCC2	2
CSc1ccc(C2c3[nH]c4ccccc4c3CCN2C(=O)CCc2cccs2)cc1 (stereo unspecified)	-85*
CSc1ccc(C(=O)C2CCCN(Cc3nc4ccccc4nc3C)C2)cc1 (stereo unspecified)	17
COc1ccc(S(=O)(=O)N(C)C[C@@H]2Oc3c(NC(=O)c4nc5ccccc5s4)cccc3C(=O)N([C@H](C)CO)C[C@H]2C)cc1	-4
CCCc1ccc(C(=O)N2Cc3c(CN4CCCCC4)nn(C)c3C2)cc1	-79*
Cc1ccc(NC(=O)c2ccc3ccc(N4CCN(S(C)(=O)=O)CC4)n3c2)nc1	-7
Cc1cc(COc2ccccc2)oc1C(=O)N1CCOC(C(F)(F)F)C1 (stereo unspecified)	-5
COc1ccc(N2CCN(C(=O)Cn3ncc4c(N5CCC(C)CC5)ncnc43)CC2)cc1	260
CCOC(=O)N1CCN(C(=O)c2nc(-c3ccc(C)cc3)n3c2CCCCC3)CC1	29
Cc1ccc(/C=C2\CNC/C(=C\c3ccc(C)cc3)C2=O)cc1	-86*
OCCN1CCN(CCCN2c3ccccc3C=Cc3ccccc32)CC1	17
COc1ccc(-c2nc(CNS(=O)(=O)c3ccc(C)cc3C)c(C)o2)cc1	9
CC(C)c1cc(C(=O)N(C)CC2OCCc3ccccc32)n2ncnc2n1 (stereo unspecified)	2
Cc1ccc(-c2coc(-c3ccc(NS(=O)(=O)c4ccc(Cl)cc4)cc3)n2)cc1C	-33
O=C(CN1CCOC1=O)N1CC[C@@H](c2ccc3c(c2)OCO3)[C@H](O)C1	-1
CC(C)n1cnc2c1C(C(=O)Cc1ccncc1)N(Cc1cccnc1)CC2 (stereo unspecified)	14
CC(c1nccs1)N(C)C(=O)c1cccc(NC(=O)C2CCCC2)c1 (stereo unspecified)	-6

Compound activity from PubChem BioAssay.
